# Results from PubChem BioAssay (Tox21).
# Records with an inconclusive call do not appear. A number with no mark means an inactive call. Calls follow the shape of the dose curve; as a rule, active = well fitted cell-killing curve with a large enough effect in the repeat runs; inconclusive = weak or mixed curves, or effect the other way; inactive = flat fitted curve, though single readings scatter.
# Assay: qHTS assay to identify small molecule antagonists of the constitutive androstane receptor (CAR) signaling pathway - cell viability counter screen (AID 1224837); also: nearly all actives have a fitted effect of over 45% in size
# Conditions: HepG2-CYP2B6-hCAR viability, CellTiter-Fluor, 23 h, co-treated with 50 nM CITCO; series mostly up to 92.4 µM; activity change, negative = cytotoxicity: at the top concentration
# Source text: National Center for Advancing Translational Sciences [NCATS]
# NIH Chemical Genomics Center [NCGC]
# U.S. Environmental Protection Agency [EPA]
# National Institutes of Environmental Health Sciences [NIEHS]
# National Toxicology Program [NTP]
# U.S. Food and Drug Administration [FDA]
# The constitutive androstane receptor (CAR) is a nuclear receptor which regulates multiple drug metabolizing enzymes (DMEs) and transporters. Activating CAR will generally increase the transcription and subsequent translation of CYP2B6 and CYP3A4. These two DMEs represent about 50% of the drug metabolizing potential in the body. When CAR is deactivated, the metabolizing potential in the body will decrease, subsequently increasing the toxicity in the body or lowering the therapeutic potential of a pro-drug. Recently, there have also been studies performed indicating CARs role in energy metabolism and cancer therapy. Therefore, inhibiting CARs activity could have a potential effect on diabetes and cancer. Identifying environmental toxins and compounds which modulate CAR, through the use of the Tox21 10K compound collection, will be an important step in determining the toxicity and potential therapeutic effects these factors will have on the human body. To differentiate true CAR antagonists from cytotoxic substances, the assay is multiplexed with a cell viability assay.
# Tox21 Assay Protocol Summary:
# A double-stable (hCAR and CYP2B6-2.2kb) transfected cell line, derived from human hepatoma (HepG2) cells, was utilized for the duration of the quantitative high-throughput screens. The HepG2-CYP2B6-hCAR cells were dispensed at 2500 cells/4 uL/well in 1536-well white solid bottom plates using a Multidrop Combi. After the assay plates were incubated at 37 C/5% CO2 for 4 hrs, 23 nL of compounds at 15 concentrations (from 5-48 columns) or positive control (from 1 to 4 columns) were transferred to the assay plates using a Pintool station. One uL of CITCO (final concentration = 50 nM) was added, using a Flying Reagent Dispenser, inside each well. After a 23 hr incubation period at 37 C/5% CO2, 1 uL of CellTiter-Fluor reagent was added into each well of the assay plates using a Flying Reagent Dispenser. The fluorescence intensity in the plates was then measured using a ViewLux plate reader.
# % is scaled to controls: 0 for no effect and ±100 for the full control effect.
row,Compound,"activity change, negative = cytotoxicity"
1,ClCCCl,-0.389%
2,COC(=O)CCCCCCCC(=O)OC,2.22%
3,CC(=O)c1sc(C)nc1C,-0.777%
4,COC(=O)[C@@H]1[C@H]2C[C@H]3c4[nH]c5ccccc5c4CCN3C[C@@H]2CC[C@@H]1O,-10.3% [at 42.5 µM]
5,O=C1CCCC(=O)O1,0.618%
6,CCCCCCCCCC(C)=O,1.41%
7,O=C(O)c1ccc(Cl)cc1Cl,-0.548%
8,COc1cc(NS(=O)(=O)c2ccc(N)cc2)nc(OC)n1,-1.83% [at 42.5 µM]
9,CC(C)CCCCOC(=O)c1ccccc1C(=O)OCCCCC(C)C,-5.49%
10,COCCOCCOCCOCCOCCO,1.79%
11,FC(F)(F)c1ccccc1-n1ccnc1,-1.75% [at 42.5 µM]
12,COc1cc(N)ccc1C,-0.24%
13,O=S(=O)(O)c1ccc2cc(O)c(S(=O)(=O)O)cc2c1,1.17%
14,C=C(C)C(=O)OCc1ccccc1,0.732%
15,CC(=O)Nc1cccc(C)c1,-0.147%
16,C=C(C)C(=O)OCCOP(=O)(O)OCCOC(=O)C(=C)C,12.3%
17,C=C1CC/C=C(\C)CC[C@@H]2[C@@H]1CC2(C)C,1.25%
18,C=C(C)C(=O)OCCN(CC)CC,0.826%
19,C=C(C)C1CCC(C)(O)CC1 (stereo not given),-0.261%
20,O=C(O)C(=O)Cc1ccccc1,0.083%

row,Compound,"activity change, negative = cytotoxicity"
1,CC(C)NCC(O)COc1ccc(COCCOC(C)C)cc1 (stereo not given),-0.137% [at 42.5 µM]
2,CCN1CCc2nc(N)oc2CC1,6.34% [at 42.5 µM]
3,O=C(OCc1ccccc1)C(=O)OCc1ccccc1,3.33%
4,CC1(CO)CN(c2ccccc2)NC1=O (stereo not given),7.32%
5,O=C1O[C@@H]2[C@@H](O)[C@H](O)O[C@@H]2[C@H]1O,0.267%
6,COC(=O)CCc1ccc(OCC(O)CNC(C)C)cc1 (stereo not given),1.44% [at 42.5 µM]
7,CC(N)C(=O)OC(C)(C)Cc1ccc(Cl)cc1 (stereo not given),2.95% [at 42.5 µM]
8,C[C@@H](Oc1ccc(CNC(=O)c2cccnc2Oc2ccc3c(c2)OCO3)c(F)c1)C(=O)O,6.76%
9,Cc1ccccc1OCC(O)CO (stereo not given),0.806% [at 42.5 µM]
10,On1nnc2ccccc21,0.654%
11,O=C(O)CCSSCCC(=O)O,5.4%
12,CCCCC(CC)COCCO (stereo not given),2.17%
13,CC(C)C[C@H](NC(=O)CNC(=O)[C@H](Cc1ccc(O)cc1)NC(=O)[C@H](CO)NC(=O)[C@H](Cc1c[nH]c2ccccc12)NC(=O)[C@H](Cc1cnc[nH]1)NC(=O)[C@@H]1CCC(=O)N1)C(=O)N[C@@H](CCCN=C(N)N)C(=O)N1CCC[C@H]1C(=O)NCC(N)=O (stereo in doubt),-6.31% [at 42.5 µM]
14,O=C(CCNNC(=O)c1ccncc1)NCc1ccccc1,12.1% [at 42.5 µM]
15,CCCCCOC(=O)CCC,-10.7%
16,CCCCCCCCSCC,7.04%
17,CCO[Si](CCCS)(OCC)OCC,0.66%
18,CC(C)CC(C)CC(C)CC(C)COC(=O)c1ccccc1C(=O)OCC(C)CC(C)CC(C)CC(C)C (stereo not given),1.23%
19,CCCCCCN,2.05%
20,Cc1ccc2ccc(Cl)cc2n1,1.18% [at 42.5 µM]
